Laboratory results published in PubChem BioAssay (NCI).
Values joined by “and” are separate entries in the source; they are usually repeats but may differ in a detail not shown here. Equal values may be shown once. The panel holds about 79,000 compounds, 15% with a hit somewhere; the sample as a whole holds those more often. Some compounds were tested as several samples or in several runs, with calls that do not always agree. Active and inactive are the calls of the source. Cut-off read from the data, not from the text of the source: active = growth inhibition above about 70%; inactive = the rest.

Legend:
[1] = NCI Yeast Anticancer Drug Screen. Data for the rad52 strain (AID 147);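 note: 0% = growth of vehicle-treated control cultures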; details: S. cerevisiae rad52 mutant growth inhibition, stronger effect = higher value
How it was run: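 Compounds are applied to a genetically defined yeast strain lacking normal DNA damage repair, and inhibition of growth is expressed relative to cultures given vehicle only.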

[2] = NCI Yeast Anticancer Drug Screen. Data for the wt1 strain (AID 149);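 note: 0% = growth of vehicle-treated wt1 cultures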; details: S. cerevisiae wt1 strain (SPY 50644) growth inhibition, stronger effect = higher value
How it was run: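 Yeast wt1 strain exposed to compounds; growth inhibition measured relative to vehicle-treated controls.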

[3] = NCI Yeast Anticancer Drug Screen. Data for the rad50EPP+ strain (AID 151);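 note: 0% = growth of vehicle-treated control cultures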; details: S. cerevisiae rad50 mutant strain, stronger effect = higher value
How it was run: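 Compounds were applied to the rad50EPP+ yeast strain, which bears a defined DNA repair alteration, and growth inhibition was determined relative to vehicle-treated cultures.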

[4] = NCI Yeast Anticancer Drug Screen. Data for the rad50 strain (AID 155);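 note: 0% = growth of vehicle-only cultures of the same strain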; details: S. cerevisiae rad50 strain growth inhibition, stronger effect = higher value
How it was run: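 Yeast carrying a defined DNA repair defect were exposed to test compounds, and growth was compared with vehicle-treated controls to give percent inhibition.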

[5] = NCI Yeast Anticancer Drug Screen. Data for the mec2-1 strain (AID 157); details: S. cerevisiae mec2-1 strain, stronger effect = higher value
How it was run: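 Strain: mec2-1 (DNA repair/cell cycle alteration). Compound exposure, then growth measured; inhibition expressed relative to vehicle.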

[6] = NCI Yeast Anticancer Drug Screen. Data for the rad14 strain (AID 159);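 note: 0% = growth of vehicle-treated control cultures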; details: S. cerevisiae rad14 strain growth inhibition, stronger effect = higher value
How it was run: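 Yeast cells carrying a defined DNA-repair defect were exposed to compounds, and growth inhibition was calculated relative to vehicle-treated control cultures.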

[7] = NCI Yeast Anticancer Drug Screen. Data for the sgs1 mgt1 strain (AID 161);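 note: 0% = growth of cultures given vehicle only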; details: S. cerevisiae sgs1 mgt1 strain, stronger effect = higher value
How it was run: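 Test agents were incubated with a DNA-repair-mutant yeast strain. Growth was then read and compared against vehicle-treated controls.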

[8] = NCI Yeast Anticancer Drug Screen. Data for the CLN2oe strain (AID 163);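 note: 0% = growth of vehicle-only control cultures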; details: S. cerevisiae CLN2oe strain, stronger effect = higher value
How it was run: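 Growth of a genetically modified yeast strain is measured after compound exposure and compared with cultures given vehicle alone.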

[9] = NCI Yeast Anticancer Drug Screen. Data for the cln2 rad14 strain (AID 165);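 note: 0% = growth equal to vehicle treated cultures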; details: S. cerevisiae cln2 rad14 strain, stronger effect = higher value
How it was run: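 Compounds are applied to the cln2 rad14 yeast strain, and growth is then compared with that of vehicle-treated cultures to give inhibition.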

[10] = NCI Yeast Anticancer Drug Screen. Data for the bub3 strain (AID 167); details: S. cerevisiae bub3 mutant strain, stronger effect = higher value
How it was run: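 Compounds were applied to a genetically altered yeast strain carrying a cell-cycle control defect. Growth inhibition was scored against vehicle-treated controls.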

[11] = NCI Yeast Anticancer Drug Screen. Data for the mlh1 strain (AID 171);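 note: 0% = growth of vehicle-treated control cultures of the same strain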; details: S. cerevisiae mlh1 strain growth inhibition, stronger effect = higher value
How it was run: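 Growth of the mutant yeast strain after compound exposure, expressed as inhibition relative to vehicle-only controls.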

[12] = NCI Yeast Anticancer Drug Screen. Data for the sgs1 strain (AID 173);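 note: 0% = growth of vehicle-only control cultures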; details: S. cerevisiae sgs1 mutant, stronger effect = higher value
How it was run: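 Growth of a yeast strain bearing a defined genetic alteration is measured after compound treatment. Inhibition is expressed relative to vehicle-only controls.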

[13] = NCI Yeast Anticancer Drug Screen. Data for the mlh1 rad18 strain (AID 175); details: S. cerevisiae mlh1 rad18 strain growth inhibition, stronger effect = higher value
How it was run: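 Read-out is yeast growth inhibition, calculated against vehicle-only controls. The compound was applied to a strain engineered with DNA damage repair alterations.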

[14] = NCI Yeast Anticancer Drug Screen. Data for the rad18 strain (AID 177); details: S. cerevisiae rad18 mutant growth inhibition, stronger effect = higher value
How it was run: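 Growth of the mutant yeast strain after compound exposure, normalised to vehicle-only cultures.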

[15] = NCI Yeast Anticancer Drug Screen. Data for the wt2 strain (AID 169);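 note: 0% = growth of vehicle-treated yeast cultures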; details: S. cerevisiae wt2 strain growth inhibition, stronger effect = higher value
How it was run: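 This strain belongs to a panel of yeast strains with defined genetic alterations in DNA damage repair or cell cycle control. Compounds are applied, and growth inhibition is measured against vehicle-treated cultures.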

[16] = at 5.0 µM (retest, dose inferred, filed as 0.5)
[17] = at 50.0 µM (retest, dose inferred, filed as 5.0)

Measured: growth inhibition

COc1ccc2[nH]cc([C@@H]3C4CCC(C4)[C@H]3NCc3cccc(CN[C@H]4C5CCC(C5)[C@@H]4c4c[nH]c5ccc(OC)cc45)c3)c2c1
98.8% (active) and 35.2% (inactive): [10]; at 50.0 µM
99.2% (active) and 10.9% (inactive): [5]; at 50.0 µM
98.3% (active) and 55.8% (inactive): [4]; at 50.0 µM
inactive: [1]; at 1.2 µM -28% | [1]; at 3.7 µM -23% | [1]; at 11.0 µM -20% | [1]; at 33.0 µM 22% | [2]; at 1.2 µM -33% | [2]; at 3.7 µM -43% | [2]; at 11.0 µM -41% | [2]; at 33.0 µM -8% | [3]; at 1.2 µM -19% | [3]; at 3.7 µM -14% | [3]; at 11.0 µM -7% | [3]; at 33.0 µM -23% | [3]; at 100.0 µM 63% | [4]; at 1.2 µM -36% | [4]; at 3.7 µM -16% | [4]; [16] -15% | [4]; at 11.0 µM -27% | [4]; at 33.0 µM 51% | [5]; at 1.2 µM -61% | [5]; at 3.7 µM -59% | [5]; [16] -2% | [5]; at 11.0 µM -54% | [5]; at 33.0 µM 26% | [6]; at 1.2 µM -30% | [6]; at 3.7 µM -23% | [6]; at 11.0 µM 0% | [7]; [16] -7% | [8]; at 1.2 µM 36% | [8]; at 3.7 µM 33% | [8]; at 11.0 µM 31% | [8]; at 33.0 µM 63% | [9]; [16] 27% | [10]; at 1.2 µM -25% | [10]; at 3.7 µM -32% | [10]; [16] 7% | [10]; at 11.0 µM -18% | [10]; at 33.0 µM 56% | [11]; at 1.2 µM -68% | [11]; at 3.7 µM -64% | [11]; at 11.0 µM -60% | [11]; at 33.0 µM 61% | [12]; at 1.2 µM -38% | [12]; at 3.7 µM -37% | [12]; at 11.0 µM -45% | [12]; at 33.0 µM -5% | [13]; [16] 2% | [13]; at 50.0 µM 38.5% | [14]; at 1.2 µM -19% | [14]; at 3.7 µM -10% | [14]; at 11.0 µM -31% | [14]; at 33.0 µM 58%
99.4% (active) and 61% (inactive): [7]; at 50.0 µM
active: [1]; at 100.0 µM 98% | [2]; at 100.0 µM 93% | [4]; [17] 99% | [4]; at 100.0 µM 97% | [5]; [17] 99% | [5]; at 100.0 µM 97% | [6]; at 33.0 µM 89% | [6]; at 100.0 µM 98% | [7]; [17] 88% | [8]; at 100.0 µM 92% | [9]; [17] 99% | [9]; at 50.0 µM 99.2% and 77.3% | [10]; [17] 98% | [10]; at 100.0 µM 98% | [11]; at 100.0 µM 97% | [12]; at 100.0 µM 97% | [13]; [17] 99% | [14]; at 100.0 µM 98%

CCOC(=O)CC1(C(=O)OCC)c2[nH]c3ccccc3c2CCN1Cc1ccccc1 (stereo unspecified)
inactive: [1]; at 1.2 µM -1% | [1]; at 3.7 µM 0% | [1]; at 11.0 µM 1% | [1]; at 33.0 µM 7% | [1]; at 100.0 µM 45% | [2]; at 1.2 µM -3% | [2]; at 3.7 µM -2% | [2]; at 11.0 µM -1% | [2]; at 33.0 µM -5% | [2]; at 100.0 µM 42% | [3]; at 1.2 µM -7% | [3]; at 3.7 µM -7% | [3]; at 11.0 µM -11% | [3]; at 33.0 µM -9% | [3]; at 100.0 µM 0% | [4]; at 1.2 µM -2% | [4]; at 3.7 µM -2% | [4]; [16] 50% | [4]; at 11.0 µM 5% | [4]; at 33.0 µM 5% | [4]; [17] 50% | [4]; at 100.0 µM 38% | [5]; at 1.2 µM -3% | [5]; at 3.7 µM -4% | [5]; [16] 13% | [5]; at 11.0 µM -5% | [5]; at 33.0 µM -2% | [5]; [17] 13% | [5]; at 50.0 µM 61.2% | [5]; at 100.0 µM 50% | [6]; at 1.2 µM 1% | [6]; at 3.7 µM 1% | [6]; at 11.0 µM 1% | [6]; at 33.0 µM 3% | [6]; at 100.0 µM 33% | [7]; [16] 43% | [7]; [17] 43% | [7]; at 50.0 µM 62% | [8]; at 1.2 µM -1% | [8]; at 3.7 µM 2% | [8]; at 11.0 µM 4% | [8]; at 33.0 µM 12% | [9]; [16] -4% | [9]; [17] -4% | [10]; at 1.2 µM -3% | [10]; at 3.7 µM -7% | [10]; [16] 6% | [10]; at 11.0 µM 8% | [10]; at 33.0 µM 26% | [10]; [17] 6% | [10]; at 50.0 µM 55.1% | [10]; at 100.0 µM 37% | [15]; at 1.2 µM -1% | [15]; at 3.7 µM 0% | [15]; at 11.0 µM 0% | [15]; at 33.0 µM 2% | [15]; at 100.0 µM 45% | [11]; at 1.2 µM -4% | [11]; at 3.7 µM -3% | [11]; at 11.0 µM -2% | [11]; at 33.0 µM 11% | [11]; at 100.0 µM 45% | [13]; [16] 31% | [13]; [17] 31% | [13]; at 50.0 µM 65.2% | [14]; at 1.2 µM -3% | [14]; at 3.7 µM -15% | [14]; at 11.0 µM 8% | [14]; at 33.0 µM 3% | [14]; at 100.0 µM 35%
active: [4]; at 50.0 µM 70.9% | [8]; at 100.0 µM 74% | [9]; at 50.0 µM 74%
